AHR activator: activators of human aryl hydrocarbon receptor | P35869 | AHR-responsive luciferase reporter cells, luminescence | activation, % at 5 µM | 320,000 tested, 2.5% active | AID 2796; in the data active = activation above about 47%
Target sequence (P35869 whole entry, looked up): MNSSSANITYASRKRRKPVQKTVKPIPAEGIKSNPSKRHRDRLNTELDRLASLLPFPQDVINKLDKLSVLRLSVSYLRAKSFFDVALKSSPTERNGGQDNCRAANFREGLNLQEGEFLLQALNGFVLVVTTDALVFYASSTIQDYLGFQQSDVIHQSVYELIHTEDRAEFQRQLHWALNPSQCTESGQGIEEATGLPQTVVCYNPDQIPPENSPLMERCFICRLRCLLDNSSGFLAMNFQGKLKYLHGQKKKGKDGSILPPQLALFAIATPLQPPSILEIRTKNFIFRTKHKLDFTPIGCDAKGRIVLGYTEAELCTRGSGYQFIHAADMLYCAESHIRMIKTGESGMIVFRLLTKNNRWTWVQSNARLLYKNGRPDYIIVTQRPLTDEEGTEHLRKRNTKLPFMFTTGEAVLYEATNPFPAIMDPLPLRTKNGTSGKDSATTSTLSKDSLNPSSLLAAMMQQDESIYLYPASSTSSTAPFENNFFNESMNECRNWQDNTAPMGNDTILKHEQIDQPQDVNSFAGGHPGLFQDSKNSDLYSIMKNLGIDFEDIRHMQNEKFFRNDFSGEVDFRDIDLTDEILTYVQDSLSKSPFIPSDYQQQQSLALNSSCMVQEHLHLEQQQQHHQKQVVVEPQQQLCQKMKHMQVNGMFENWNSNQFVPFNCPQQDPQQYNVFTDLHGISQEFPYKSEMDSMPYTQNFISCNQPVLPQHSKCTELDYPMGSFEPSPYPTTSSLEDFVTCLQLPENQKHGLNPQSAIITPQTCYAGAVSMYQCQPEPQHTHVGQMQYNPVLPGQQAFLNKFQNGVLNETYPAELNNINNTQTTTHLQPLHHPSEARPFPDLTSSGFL
ssDAF12 agonist: activators of S. stercoralis DAF-12 nuclear receptor. HEK293 ssDAF-12/GRIP1 lit1-tk-luc reporter, luminescence; % of 3 µM dafachronic acid response. activation, % at 6.8 µM. 370,000 tested, 1% active. AID 652126;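 active = activation above the mean over all tested compounds plus 3 SD, cut at about 0.9% in these data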
DAX1 inh-1: blocks DAX1 repression of SF-1 activated StAR promoter; 370,000 tested, 1.1% active; HEK293T StAR-luciferase reporter, SF-1/DAX-1 repression relief; AID 652010; inhibition, % at 6.8 µM;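 active = inhibition above the mean over all tested compounds plus 3 SD, cut at about 3.6% in these data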;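 also: higher inhibition means more luminescence from relief of DAX-1 repression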
hcDAF12 agonist: activates DAF-12 receptor from parasite H. contortus | 370,000 tested, 1.4% active | activation, % at 6.8 µM | HEK293 hcDAF-12 lit1-tk-luc reporter, luminescence; 0% DMSO, 100% Δ7-dafachronic acid;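 active = activation above the mean of all tested compounds plus 3 SD, cut at about 5.5% in these data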
DAX1 inh-2: inhibits human nuclear receptor DAX1. P51843. HEK293 Gal4-DAX1 luciferase reporter, luminescence. inhibition, % at 6.75 µM. 340,000 tested, 0.99% active;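 active = inhibition above the mean over all tested compounds plus 3 SD, cut at about 4.2% in these data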;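 also: inhibition shows as a rise in luminescence from relieved DAX1 repression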
hgDAF-12 ag: hgDAF-12 agonism, primary luciferase screen | HEK293 GAL4-hgDAF12 UAS-luciferase reporter, agonist luminescence; normalized to butyrate control | activation, % at 6.8 µM | 370,000 tested, 1.8% active | AID 687014;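 active = activation above a cutoff set at the mean of all screened compounds plus 3 SD, cut at about 10% in these data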
Large screens that a line does not name were inactive. Compounds with a hit are over-represented: about 5.7% of the library has one in this group of screens.

CC1(C)CC(=O)C=C(c2cccc3c2oc2ccccc23)C1	none
COC(=O)c1sccc1NC(=O)Nc1ccc(OC)c(OC)c1	none
Oc1[nH]c2ccc(Br)cc2c1N=NC(=S)Nc1ccc(F)cc1	AHR activator 75
CC1=CCC(COC(=O)Nc2ccccc2)CC1 (configuration not stated)	hgDAF-12 ag 11
O=C(NNC(=O)c1ccc(NC(=O)c2ccccc2)cc1)c1ccc(F)cc1	none
NC(=O)CN(c1ccc([N+](=O)[O-])cc1)S(=O)(=O)c1ccccc1	DAX1 inh-2 4.4
O=c1[nH][nH]cc1C=Nc1ccc(Cl)cc1Cl	ssDAF12 agonist 1.6
Cn1cc(C(=O)NC2CCCCC2)c(=O)c2cc(S(=O)(=O)N3CCCC3)ccc21	none
NC(=O)c1ccc(N=C2C(=O)Nc3ccc([N+](=O)[O-])cc32)cc1	DAX1 inh-2 5.3
CCOC(=O)C1CCN(c2cc3c(cc2NC(=O)c2ccc(F)cc2)n(C)c(=O)n3C)CC1	none
O=C(c1cc2cc(F)ccc2[nH]1)N1CCC(Cc2ccccc2)CC1	ssDAF12 agonist 0.9
Cc1ccsc1C1Nc2ccccc2-c2nc3ccccc3n21 (configuration not stated)	AHR activator 82, hgDAF-12 ag 11
CCOc1ccc(CN2CCN(Cc3cc4ccccc4[nH]3)CC2CCO)cc1 (configuration not stated)	ssDAF12 agonist 2.0 (no result: AHR activator)
CC(=O)Nc1ccc(NC(=O)CN(c2ccc([N+](=O)[O-])cc2)S(=O)(=O)c2ccccc2)cc1	none
CN(CC(=O)N1CCN(Cc2ccccc2)CC1)S(=O)(=O)c1ccc(F)cc1	none
CCCCN(CCCC)C(=O)CSc1nnc(-c2cc(OC)c(OC)c(OC)c2)o1	none
OCCOCCn1c(CCNc2nc(-c3ccc(Cl)cc3)cs2)nc2cc(Cl)c(Cl)cc21	AHR activator 59
Cc1nc(N)sc1-c1csc(Nc2ccccn2)n1	none (no result: AHR activator)
CCOC(=O)/C=C(\C)N1N=C(c2ccccc2)CC1c1ccccc1 (configuration not stated)	hcDAF12 agonist 6.7
C#CCSc1nnc(-c2ccc(C)cc2)o1	hgDAF-12 ag 11
N#C/C(=C\c1ccccc1[N+](=O)[O-])C(=O)NCc1ccccc1	DAX1 inh-2 4.5
Oc1ccc(/C=N/N2CCCCC2)c(O)c1O	none
CCCc1cc(C(=O)NCc2ccccc2)no1	none
c1csc(-c2nc(CN3CCSCC3)cs2)c1	hgDAF-12 ag 12
COC(=O)[C@]1(Cc2ccccc2)N[C@H](CN(C)C(=O)Nc2ccc(C(F)(F)F)cc2)[C@@H]2C(=O)N(Cc3ccccc3)C(=O)[C@@H]21	none
C=CCn1c(SCC(=O)Nc2ccccc2OC)nnc1-c1ccccn1	none
O=C(COC(=O)CCOc1ccccc1)NCCc1ccccc1	none
COc1cc(-c2nc3n(n2)C(c2ccncc2)C2=C(CCCC2=O)N3)cc(OC)c1OC (configuration not stated)	none
CS(=O)(=O)c1ccc2nc(NC(=O)c3ccccc3)sc2c1	hgDAF-12 ag 11
Cc1cc(C)c(NC(=O)C2CCCN2CCC(C)C)c(C)c1 (configuration not stated)	DAX1 inh-2 4.8
O=C(COC(=O)c1cc(Cl)cc(Cl)c1)NCCN1C(=O)CSC1=O	none
CCCc1cc(C(=O)NCc2cccnc2)no1	hcDAF12 agonist 5.8
Cc1ccc(C2=NNC(=Nc3ccc(F)cc3)SC2)cc1	hcDAF12 agonist 5.7, hgDAF-12 ag 11 (no result: AHR activator)
COC(=O)c1sc(NC(=O)c2ccc(Cn3cc(Cl)cn3)o2)c(C#N)c1C	none
C/C(=N\NC(=O)c1ccc(Cl)cc1)c1ccc(Br)s1	none
COCCNc1ncnc2nc[nH]c12	none
O=C(Nc1ccc(-c2cn3ccccc3n2)cc1)c1ccco1	DAX1 inh-1 4.3, hgDAF-12 ag 12
COc1ccc(NC(C)=O)cc1S(=O)(=O)N1CCN(C(=O)c2ccccc2F)CC1	none
CCOC(=O)C1=C(C)N=C2SC(C(=O)OC)=CC(=O)N2C1c1ccc(OC)cc1 (configuration not stated)	none
Cc1ccc(N2C(=O)N(CC(=O)Nc3cccc([N+](=O)[O-])c3C)C(=O)C2C)cc1 (configuration not stated)	none
